Among the data in ChEMBL document CHEMBL3988442, “University of Dundee, Small-Polar-MMV Screening Library” (2021) are Percent Effect values, retold here.

What all share (design): scale not given: direction of the effect not stated beside the values
The target of test [1] is Protein translocase subunit SecA (Escherichia coli (strain K12)) (UniProt P10408). The test is described as follows: Assay to Identify E. coli SecA ATPase Inhibitors. Type of test: functional. To be noted: 30 µM.
In test [2] the target is T1, Ubiquitin-activating enzyme e1, putative (Leishmania donovani (strain BPK282A1)) (UniProt E9BSI1).
T1 sequence (whole entry): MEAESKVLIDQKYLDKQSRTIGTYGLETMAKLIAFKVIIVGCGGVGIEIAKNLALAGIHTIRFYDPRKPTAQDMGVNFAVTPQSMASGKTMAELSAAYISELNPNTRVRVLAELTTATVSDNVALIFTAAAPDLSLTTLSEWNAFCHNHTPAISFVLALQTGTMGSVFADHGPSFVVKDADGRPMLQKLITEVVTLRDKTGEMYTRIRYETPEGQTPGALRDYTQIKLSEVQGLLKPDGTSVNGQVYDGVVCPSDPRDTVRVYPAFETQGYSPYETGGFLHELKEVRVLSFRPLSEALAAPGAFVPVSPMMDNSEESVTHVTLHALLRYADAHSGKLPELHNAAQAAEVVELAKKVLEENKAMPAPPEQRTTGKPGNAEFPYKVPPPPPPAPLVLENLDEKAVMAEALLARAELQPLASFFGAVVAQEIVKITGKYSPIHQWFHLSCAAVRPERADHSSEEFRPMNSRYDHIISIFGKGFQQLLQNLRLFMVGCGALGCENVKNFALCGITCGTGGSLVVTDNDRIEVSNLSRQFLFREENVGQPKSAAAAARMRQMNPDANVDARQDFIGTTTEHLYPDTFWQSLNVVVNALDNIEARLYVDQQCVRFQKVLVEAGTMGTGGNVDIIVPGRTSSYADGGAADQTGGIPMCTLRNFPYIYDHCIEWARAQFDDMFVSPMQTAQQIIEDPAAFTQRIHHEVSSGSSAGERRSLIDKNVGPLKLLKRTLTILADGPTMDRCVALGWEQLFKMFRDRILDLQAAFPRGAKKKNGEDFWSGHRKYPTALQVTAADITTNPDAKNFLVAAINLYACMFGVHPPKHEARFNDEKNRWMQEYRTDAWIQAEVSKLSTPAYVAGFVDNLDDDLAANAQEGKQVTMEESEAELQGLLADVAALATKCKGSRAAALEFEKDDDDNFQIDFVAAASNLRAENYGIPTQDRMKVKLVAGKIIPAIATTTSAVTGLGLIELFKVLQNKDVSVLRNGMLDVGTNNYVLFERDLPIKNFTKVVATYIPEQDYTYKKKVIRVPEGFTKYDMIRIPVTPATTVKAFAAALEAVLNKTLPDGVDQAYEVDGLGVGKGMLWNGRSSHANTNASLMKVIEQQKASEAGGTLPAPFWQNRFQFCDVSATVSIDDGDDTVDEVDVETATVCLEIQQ
The test is described as follows: Leishmania donovani Ubiquitin Activating Enzyme (LdE1). In kind it is functional. To be noted: 30 µM.

Test [3] addresses AMP-activated protein kinase, AMPK (Homo sapiens) (UniProt P54646+O43741+P54619+Q9UGJ0+Q9Y478+Q13131+Q9UGI9). The test is described as follows: AMP-dependent Kinase enzyme assay. An in vitro enzyme assay that detects ADP turnover that is directly proportional to AMPK activity. This uses naive AMPK that is activated during the assay with MK-8722. Type of test: functional. To be noted: 30 µM.

For test [4], the target named is Sialic acid-binding Ig-like lectin 9 (Homo sapiens) (UniProt Q9Y336). The test is described as follows: Hs-Siglec9 ALPHAscreen SOP 20170721. To be noted: 10 µM. A general note: Alpha assays give light when donor and acceptor beads are brought close together.
For another test, the system named is Trypanosoma cruzi. Briefly: Trypanosoma cruzi phosphomannomutase and mannose-1-phosphate guanylyltransferase assay. To be noted: 10 µM. Type of test: functional.
Test [5] concerns the target T2, Arginase-2, mitochondrial (Homo sapiens) (UniProt P78540).
T2 sequence (whole entry): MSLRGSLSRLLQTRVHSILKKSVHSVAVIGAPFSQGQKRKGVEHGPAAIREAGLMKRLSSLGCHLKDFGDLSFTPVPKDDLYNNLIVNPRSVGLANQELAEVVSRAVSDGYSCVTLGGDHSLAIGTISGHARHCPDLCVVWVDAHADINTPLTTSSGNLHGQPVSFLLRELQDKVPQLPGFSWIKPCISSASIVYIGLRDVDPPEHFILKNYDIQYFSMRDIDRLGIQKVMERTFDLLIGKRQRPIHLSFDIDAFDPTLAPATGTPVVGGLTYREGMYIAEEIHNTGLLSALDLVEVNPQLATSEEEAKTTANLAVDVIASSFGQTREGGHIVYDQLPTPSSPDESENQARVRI
Briefly: in vitro enzyme assay to detect the production of urea directly proportional to the activity of Arginase II. Further: in the data most compounds retested in dose-response had high values. Type of test: functional. To be noted: 33.3 µM.

For test [6], the target named is T3, Proteasome subunit beta (Trypanosoma cruzi) (UniProt O96673).
T3 sequence (whole entry): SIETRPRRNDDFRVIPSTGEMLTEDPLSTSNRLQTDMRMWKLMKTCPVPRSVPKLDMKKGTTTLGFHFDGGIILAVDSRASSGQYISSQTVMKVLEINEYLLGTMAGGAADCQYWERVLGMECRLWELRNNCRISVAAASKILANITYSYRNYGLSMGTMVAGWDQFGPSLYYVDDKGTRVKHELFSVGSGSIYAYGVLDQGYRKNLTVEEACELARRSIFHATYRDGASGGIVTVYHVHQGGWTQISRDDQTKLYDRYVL
Briefly: Trypanosoma cruzi proteasome chymotrypsin-like activity (TcProtChymo) assay. Further: in the data most compounds retested in dose-response had high values. Type of test: functional. To be noted: 9.37 µM.

For the next test, the species on record is Homo sapiens. Briefly: To identify inhibition of the IFN signalling (Jak-Stat) pathway via expression of an eGFP reporter gene under the control of an IFN-stimulated response element (ISRE) containing MxA promoter. In kind it is functional. To be noted: 30 µM.
The target of test [7] is T4, Tyrosyl-tRNA synthetase, putative (Trypanosoma cruzi (strain CL Brener)) (UniProt Q4DSP6).
T4 sequence (whole entry): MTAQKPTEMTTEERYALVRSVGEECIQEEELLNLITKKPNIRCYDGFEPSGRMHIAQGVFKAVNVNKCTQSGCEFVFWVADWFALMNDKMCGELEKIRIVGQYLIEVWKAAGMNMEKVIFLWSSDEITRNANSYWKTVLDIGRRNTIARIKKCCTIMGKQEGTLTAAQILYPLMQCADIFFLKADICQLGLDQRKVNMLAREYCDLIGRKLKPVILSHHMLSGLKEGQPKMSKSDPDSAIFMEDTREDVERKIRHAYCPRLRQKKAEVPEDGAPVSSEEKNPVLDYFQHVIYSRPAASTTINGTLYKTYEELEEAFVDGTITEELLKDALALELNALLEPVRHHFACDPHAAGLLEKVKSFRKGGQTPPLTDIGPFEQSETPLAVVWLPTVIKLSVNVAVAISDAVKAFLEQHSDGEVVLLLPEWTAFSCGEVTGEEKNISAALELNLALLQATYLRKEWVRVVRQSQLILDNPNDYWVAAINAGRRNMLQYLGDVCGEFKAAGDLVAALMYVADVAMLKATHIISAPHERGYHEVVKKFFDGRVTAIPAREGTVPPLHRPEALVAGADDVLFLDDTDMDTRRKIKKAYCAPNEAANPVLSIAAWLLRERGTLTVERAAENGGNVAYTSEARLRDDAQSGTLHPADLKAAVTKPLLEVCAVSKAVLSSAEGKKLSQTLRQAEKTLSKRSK
The test is described as follows: Trypanosoma cruzi tyrosyl tRNA synthetase (TcYRS) _High Tyrosine SOP. Further: in the data most compounds retested in dose-response had high values. Type of test: functional. To be noted: 30 µM.

Test [8] deals with T4, Tyrosyl-tRNA synthetase, putative (Trypanosoma cruzi (strain CL Brener)). The test is described as follows: Trypanosoma cruzi tyrosyl tRNA synthetase (TcYRS) SOP. To be noted: 30 µM. Type of test: functional.
The target in test [9] is Chromo domain-containing protein 1 (Saccharomyces cerevisiae (strain ATCC 204508 / S288c) (Baker's yeast)) (UniProt P32657). The test is described as follows: ScCHD-1 Enzyme Inhibition Assay. Further: in the data most compounds retested in dose-response had high values. In kind it is functional. To be noted: 30 µM.

For some of these results: Entries with a potency or affinity are not part of this list.

Protein translocase subunit SecA (Escherichia coli (strain K12)), sequence (P10408 whole entry): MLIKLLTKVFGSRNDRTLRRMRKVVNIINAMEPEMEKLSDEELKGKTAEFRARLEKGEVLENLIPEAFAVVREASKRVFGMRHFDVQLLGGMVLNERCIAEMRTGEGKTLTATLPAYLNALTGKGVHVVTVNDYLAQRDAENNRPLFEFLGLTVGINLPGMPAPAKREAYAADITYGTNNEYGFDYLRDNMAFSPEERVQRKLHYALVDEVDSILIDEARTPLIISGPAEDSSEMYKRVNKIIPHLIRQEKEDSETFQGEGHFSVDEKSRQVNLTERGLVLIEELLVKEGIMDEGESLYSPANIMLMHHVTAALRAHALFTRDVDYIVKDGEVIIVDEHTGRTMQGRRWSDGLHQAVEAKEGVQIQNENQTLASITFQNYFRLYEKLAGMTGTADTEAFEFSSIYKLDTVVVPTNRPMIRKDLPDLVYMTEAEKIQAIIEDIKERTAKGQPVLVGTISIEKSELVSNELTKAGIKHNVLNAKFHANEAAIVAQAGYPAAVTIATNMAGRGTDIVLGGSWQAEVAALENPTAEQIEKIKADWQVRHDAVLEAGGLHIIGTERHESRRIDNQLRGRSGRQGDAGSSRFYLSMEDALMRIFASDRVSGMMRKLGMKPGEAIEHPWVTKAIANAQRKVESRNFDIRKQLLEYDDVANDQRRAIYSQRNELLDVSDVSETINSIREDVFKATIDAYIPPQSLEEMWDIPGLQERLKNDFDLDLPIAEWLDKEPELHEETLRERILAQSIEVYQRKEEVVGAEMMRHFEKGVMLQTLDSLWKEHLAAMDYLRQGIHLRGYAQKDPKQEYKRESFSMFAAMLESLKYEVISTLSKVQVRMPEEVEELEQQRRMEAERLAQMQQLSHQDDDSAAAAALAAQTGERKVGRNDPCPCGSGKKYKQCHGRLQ
Chromo domain-containing protein 1 (Saccharomyces cerevisiae (strain ATCC 204508 / S288c) (Baker's yeast)), sequence (P32657 whole entry, the tested form may be a part): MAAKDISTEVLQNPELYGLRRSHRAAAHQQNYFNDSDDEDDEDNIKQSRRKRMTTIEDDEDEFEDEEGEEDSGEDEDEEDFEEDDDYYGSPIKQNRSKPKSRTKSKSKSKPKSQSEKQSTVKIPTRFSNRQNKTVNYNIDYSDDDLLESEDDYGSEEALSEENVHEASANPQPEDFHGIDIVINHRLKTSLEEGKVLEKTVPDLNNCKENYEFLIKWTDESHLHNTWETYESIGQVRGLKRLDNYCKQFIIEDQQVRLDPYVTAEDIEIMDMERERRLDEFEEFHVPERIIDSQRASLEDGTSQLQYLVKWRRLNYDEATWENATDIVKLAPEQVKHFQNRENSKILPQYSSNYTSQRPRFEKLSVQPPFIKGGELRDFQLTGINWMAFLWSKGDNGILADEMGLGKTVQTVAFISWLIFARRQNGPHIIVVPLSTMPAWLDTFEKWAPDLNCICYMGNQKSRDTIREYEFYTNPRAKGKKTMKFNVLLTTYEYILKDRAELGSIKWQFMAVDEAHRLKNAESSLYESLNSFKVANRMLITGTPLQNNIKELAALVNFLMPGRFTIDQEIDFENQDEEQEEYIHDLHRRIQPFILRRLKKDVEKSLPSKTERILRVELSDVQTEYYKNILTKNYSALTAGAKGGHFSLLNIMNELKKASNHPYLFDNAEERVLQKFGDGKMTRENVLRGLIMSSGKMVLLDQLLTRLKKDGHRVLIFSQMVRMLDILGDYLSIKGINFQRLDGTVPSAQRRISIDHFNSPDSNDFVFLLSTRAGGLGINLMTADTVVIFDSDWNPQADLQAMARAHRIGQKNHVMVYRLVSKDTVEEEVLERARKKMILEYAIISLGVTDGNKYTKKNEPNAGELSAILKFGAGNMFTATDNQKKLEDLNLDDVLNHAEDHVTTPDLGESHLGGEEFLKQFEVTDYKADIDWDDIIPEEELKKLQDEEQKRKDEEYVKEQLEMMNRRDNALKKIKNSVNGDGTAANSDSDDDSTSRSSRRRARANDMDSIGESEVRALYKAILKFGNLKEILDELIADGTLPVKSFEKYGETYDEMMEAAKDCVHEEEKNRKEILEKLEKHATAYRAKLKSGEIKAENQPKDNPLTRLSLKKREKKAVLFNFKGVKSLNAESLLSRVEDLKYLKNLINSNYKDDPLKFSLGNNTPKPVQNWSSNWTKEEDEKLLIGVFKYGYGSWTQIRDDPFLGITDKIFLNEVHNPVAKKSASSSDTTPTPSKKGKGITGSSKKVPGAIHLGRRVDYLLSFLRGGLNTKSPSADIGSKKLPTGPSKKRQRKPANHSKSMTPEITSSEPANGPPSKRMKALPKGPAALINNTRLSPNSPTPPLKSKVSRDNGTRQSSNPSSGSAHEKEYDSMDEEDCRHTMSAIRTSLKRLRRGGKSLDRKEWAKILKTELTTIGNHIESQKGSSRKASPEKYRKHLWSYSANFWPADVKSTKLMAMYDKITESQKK
Sialic acid-binding Ig-like lectin 9 (Homo sapiens), sequence (Q9Y336 whole entry): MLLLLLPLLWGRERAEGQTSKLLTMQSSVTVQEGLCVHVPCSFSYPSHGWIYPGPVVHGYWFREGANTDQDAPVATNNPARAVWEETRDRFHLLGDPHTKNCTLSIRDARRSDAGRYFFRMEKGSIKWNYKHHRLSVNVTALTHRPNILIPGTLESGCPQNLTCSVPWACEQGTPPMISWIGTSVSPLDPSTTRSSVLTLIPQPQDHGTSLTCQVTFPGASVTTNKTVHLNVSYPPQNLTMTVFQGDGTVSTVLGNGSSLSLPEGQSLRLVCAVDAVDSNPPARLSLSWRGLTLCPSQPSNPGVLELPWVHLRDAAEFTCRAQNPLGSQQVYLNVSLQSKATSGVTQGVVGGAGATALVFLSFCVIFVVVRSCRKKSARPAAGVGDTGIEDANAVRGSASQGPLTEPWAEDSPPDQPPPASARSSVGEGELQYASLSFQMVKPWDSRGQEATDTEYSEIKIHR

As for `COCCOc1ncccc1CNCc1c(C)nn(C)c1N(C)C`, the Percent Effect in test [1] is -1.27%; in test [2], -5.41%; in test [3], -15.1%; in test [4], -0.788%; in the test on Trypanosoma cruzi, 1.98%; in test [5], 3.61%. The Percent Effect in [6] is 0.721%; in the test filed under Homo sapiens it was -9.31%; in test [7] it was 2.46%; in test [8] it was 6.17%; in test [9] it was -18.1%.
Regarding `CNCC(=O)N1CC(c2cc(Nc3ncccn3)nc(C)n2)C1`, the Percent Effect in test [1] was 0.103%; in [2], 10.7%; in [3], 6.11%; in test [4] it was -7.15%; in the test with Trypanosoma cruzi it was -4.33%; in test [5], -1.63%. Further, the Percent Effect was 8.9% in [6]; 13.8% in the test filed under Homo sapiens; 10.6% in [7]; 16.7% in test [8]; -1.56% in test [9].
As for `COc1ccc(C(C(=O)O)N2CCCN(C3CCCC3)CC2)cc1OC` (stereo not drawn), the Percent Effect in [1] is -8.69%; in [2], 0%; in [3] it was -2.66%; in test [4], -4.35%; in the test with Trypanosoma cruzi, -3.81%; in test [5], -2.23%. Moreover, the Percent Effect in test [6] is -0.429%; in the test listed under Homo sapiens, 16%; in test [7], -9.68%; in test [8], -1.24%; in test [9], -4.58%.
For the compound `COc1ccccc1[C@@H]1CN(C(=O)c2csc(C)n2)C[C@H]1C(=O)O`, the Percent Effect is -2.85% in [1]; 1.39% in [2]; -3.07% in [3]; -2.56% in [4]; -0.0972% in the test with Trypanosoma cruzi; 5.3% in [5]. For the same compound, the Percent Effect in test [6] is 16.7%; in the test filed under Homo sapiens it was -4.31%; in test [7] it was 12.6%; in test [8], 17.9%; in test [9], -3.19%.
Regarding `Cn1ccnc1N1CCN(C(=O)Cc2ccc(F)cc2)CC1`, the Percent Effect in test [1] was -3.69%; in test [2], 13%; in test [3], 5.01%; in test [4] it was 3.61%; with Trypanosoma cruzi, 2.86%; in [5], 0.645%. Further, the Percent Effect in [6] was 17.6%; in the test listed under Homo sapiens, 14.3%; in test [7] it was 6.35%; in test [8], 11.5%; in test [9], -9.3%.
Consider `Cc1cc(S(=O)(=O)N2CCC(S(C)(=O)=O)CC2)ccc1F`, for which the Percent Effect in test [1] is -4.08%; in test [2], 5.2%; in [3], 6.02%; in [4] it was 4.37%; in the test with Trypanosoma cruzi, -0.493%; in test [5], 8.39%. For the same compound, the Percent Effect is -2.96% in test [6]; 14.6% in the test filed under Homo sapiens; 4.23% in [7]; 11.5% in [8]; -5.25% in test [9].
`COc1ccc(CC(=O)N2CCCN(c3ccc(C#N)cc3)CC2)cc1`: the Percent Effect in test [1] was -3.96%; in [2], -5.26%; in test [3], 8.87%; in test [4], -0.428%; with Trypanosoma cruzi, -5.75%; in test [5] it was -8.28%. The Percent Effect in test [6] was 11.8%; in the test listed under Homo sapiens, -1.35%; in test [7], -3.19%; in test [8], 2.6%; in [9], -7.99%.
For the compound `Cn1cnc2c1CCN(Cc1noc(-c3ccccc3)n1)C2`, the Percent Effect in [1] is -4.07%; in test [2], 15.8%; in test [3] it was -9.94%; in test [4] it was 14.2%; in the test with Trypanosoma cruzi, 3.08%; in test [5] it was -2.52%. In addition, the Percent Effect in [6] is 1.27%; in the test listed under Homo sapiens, -13.4%; in test [7] it was 6.4%; in test [8] it was 11.1%; in test [9] it was 0.774%.
